# Measured values taken from PubChem BioAssay AID588445 (Southern Research Specialized Biocontainment Screening …, 2011).
# Results filed as inconclusive are left out. Active and inactive are the calls of the source. How the calls were made is not given here.
# Assay: Vero cell cytotoxicity, dose response, cytotoxicity control for M. tuberculosis inhibitor project, purified and synthesized compounds, set 6 (AID 588445)
# Settings: cytotoxicity counter-screen; series mostly up to 100 µM
row,Structure (SMILES),outcome
1,CCOC(=O)CSc1ncnc2c1cnn2-c1ccccc1,inactive
2,COc1ccc(N2CCN(C(=O)c3ccc(CNc4c(N5CCOCC5)c(=O)c4=O)cc3)CC2)cc1,inactive
3,CCOC(=O)CSc1ncnc2c1cnn2-c1ccc(C)cc1C,inactive
4,CC(C)OC(=O)CSc1ncnc2c1cnn2-c1ccccc1,inactive
5,COC(=O)CSc1ncnc2c1cnn2-c1ccc(C)cc1C,inactive
6,CC1CC(C)CN(C(=O)C2CCC(CNc3c(N4CCCCC4)c(=O)c3=O)CC2)C1 (stereo unspecified),inactive
